Screening results deposited in PubChem by National Center for Advancing Translational Sciences (NCATS).
NPC1 prom act: qHTS Assay for NPC1 Promoter Activators; AID 485313, 2010; Huh7 NPC1 promoter luciferase reporter, 24 h; 2.4% of 320,000 active; Potency, µM (series often up to 9.22 µM), most hits filed as activators; further: nearly all actives have a fitted effect of over 60% in size
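Quantitative HTS used a cell-based reporter: Huh7 cells stably bearing the NPC1 promoter upstream of luciferase were treated with compounds for 24 h, and promoter activation was read as luminescence.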
FLuc modulator: qHTS profiling assay for firefly luciferase inhibitor/activator using purifed enzyme and Km concentrations of substrates (counterscreen for miR-21 project) | Potency, µM (series often up to 57.5 µM), most hits filed as inhibitors | purified FLuc, Km substrates, luminescence inhibition | 6.9% of 360,000 active | Luciferin 4-monooxygenase (Photinus pyralis), P08659; further: nearly all actives have a fitted effect of over 55% in size
Target sequence (P08659 whole entry, looked up): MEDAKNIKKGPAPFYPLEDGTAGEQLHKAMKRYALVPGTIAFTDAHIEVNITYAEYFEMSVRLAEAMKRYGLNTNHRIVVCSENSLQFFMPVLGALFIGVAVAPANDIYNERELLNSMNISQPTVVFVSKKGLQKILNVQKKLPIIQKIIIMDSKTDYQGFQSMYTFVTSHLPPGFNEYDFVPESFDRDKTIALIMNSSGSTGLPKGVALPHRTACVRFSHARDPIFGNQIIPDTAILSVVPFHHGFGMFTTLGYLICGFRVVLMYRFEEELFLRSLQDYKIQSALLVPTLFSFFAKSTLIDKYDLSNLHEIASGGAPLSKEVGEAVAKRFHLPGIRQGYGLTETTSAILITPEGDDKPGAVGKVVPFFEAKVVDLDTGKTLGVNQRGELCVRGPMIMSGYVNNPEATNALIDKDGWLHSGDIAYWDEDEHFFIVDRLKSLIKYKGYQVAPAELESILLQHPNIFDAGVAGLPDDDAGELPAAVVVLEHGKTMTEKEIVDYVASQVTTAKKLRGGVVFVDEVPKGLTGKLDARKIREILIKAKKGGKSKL
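Purified P. pyralis luciferase, 10 nM final, with Km-level 10 uM D-luciferin and 10 uM ATP in 50 mM Tris acetate pH 7.5, 10 mM Mg acetate, 0.01% Tween-20, 0.05% BSA; 6-point qHTS titration about 60 µM downward; luminescence read.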
ELG1 DNA repair: qHTS screen for small molecules that inhibit ELG1-dependent DNA repair in human embryonic kidney (HEK293T) cells expressing luciferase-tagged ELG1 | HEK293T ELG1-luciferase reporter, luminescence, 16 h; DNA damage induced by 5-fluorouridine | Potency, µM (top dose mostly 46.1 µM), usual class: inhibitors | 2.3% of 330,000 active | AID 504467, 2011; further: nearly all actives have a fitted effect of over 55% in size
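5-Fluorouridine DNA damage + compound/DMSO, 2,000 cells/well, 16 h, 37 °C/5% CO2. ONE-Glo, 30 min RT, luminescence. Readout = decrease in reporter signal.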
Rab9 prom act: qHTS Assay for Rab9 Promoter Activators; Huh7 Rab9 promoter-luciferase reporter, luminescence, 24 h; Potency, µM (titrated, usually from 9.22 µM), most hits filed as activators; 2.8% of 320,000 active; further: nearly all actives have a fitted effect of over 60% in size
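Cells were plated at 1500 per well in reduced-serum medium with 10% FBS and left 2 h. Compound in DMSO was then added for 24 h at 37 °C. Reporter signal was read by luminescence after 10 min with luciferase detection reagent.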
ELG1 genotoxic: qHTS screen for small molecules that induce genotoxicity in human embryonic kidney (HEK293T) cells expressing luciferase-tagged ELG1; 1.3% of 330,000 active; HEK293T ELG1-luciferase reporter, luminescence, 16 h; Potency, µM (series often up to 46 µM), actives largely listed as activators; further: nearly all actives have a fitted effect of over 60% in size
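DMSO vehicle served as control against compound-treated ELG1-luciferase HEK293T cells; exposure lasted 16 hr at 37 °C and 5% CO2, followed by ONE-Glo luminescence detection after 30 min.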
SMN2 splice up: qHTS Assay for Enhancers of SMN2 Splice Variant Expression; HEK293 SMN2-luciferase splicing reporter, luminescence, 30-36 h; 2.8% of 210,000 active; Potency, µM (series often up to 46.1 µM), actives largely listed as activators; AID 1458, 2008; further: nearly all actives have a fitted effect of over 55% in size
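qHTS luciferase splicing reporter: luminescence rises when SMN2 exon 7 is included in transfected HEK293 cells. Compound exposure lasted 30-36 h at 37C, with 4.5 mM final sodium butyrate as control, followed by a ONE-Glo read.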
Hits are given with their value; – = inactive; ? = inconclusive; · = no result given; [ ] = another dose, or the depositor's remark. Shown are actives, neighbours in structure and some others; about 9.2% of the full set was active somewhere. The call rests on the fitted dose curve; in most records, active means well fitted curve in the direction sought with a large enough effect; inconclusive means small, poorly fitted or top-dose-only effect, or another doubt; inactive means no such curve, though single readings can be large; an effect the other way counts as inactive or inconclusive.

SMILES	NPC1 prom act	FLuc modulator	ELG1 DNA repair	Rab9 prom act	ELG1 genotoxic	SMN2 splice up
COc1ccc(C(=O)Nc2nccs2)cc1	2.2µM	19µM	?	3.2µM	?	·
COCCCNC(=O)c1cccc(NC(=O)c2ccccc2)c1	–	–	–	–	–	–
c1ccc(-c2noc(-c3cccc4ccccc34)n2)cc1	–	6µM	?	–	?	11µM
COc1ccc(CCNc2oc(COc3ccccc3F)nc2C#N)cc1	–	–	–	–	–	–
C/C(=C\c1ccccc1)C(=O)Nc1ccc(Cl)cn1	1.8µM	?	?	0.79µM	9.2µM	·
O=C(NCCc1ccccc1)Nc1ccc(Cl)cc1	2.51µM	6.75µM	?	3.16µM	?	11.2µM
CC(=O)N1c2ccc(S(=O)(=O)NCC3CCC(C(=O)NCc4ccco4)CC3)cc2CC1C (centres undefined)	–	–	–	–	–	·
Cc1ccc(-c2cc(C(=O)N(C)CC(=O)Nc3ccccc3Br)c3ccccc3n2)o1	–	?	5.17µM	–	–	·
CCC(=O)OCC(=O)c1cc(C)n(-c2ccc(Br)cc2)c1C	–	4.3µM	–	–	–	–
CCCCc1nc2cc(C(=O)N3CCCC(OCCC)C3)ccc2o1 (centres undefined)	?	17µM	?	?	?	·
CN(C)c1ccc(/C=N\NC(=S)SCN2C(=O)C3CCC(C)(C2=O)C3(C)C)cc1 (centres undefined)	–	8.5µM	?	–	–	–
CCCc1cc(C(=O)NCc2ccco2)no1	–	?	?	?	?	–
Cc1ccc(OCC(=O)Nc2ccccc2C(=O)OCc2cc(=O)n3c(C)csc3n2)cc1	·	–	·	·	·	·
O=C(NC1CCCCC1)C1CC(=O)N(c2ccccc2)C1 (centres undefined)	–	–	–	–	–	·
O=C(N/N=C/C(Br)=C/c1ccccc1)c1ccc([N+](=O)[O-])cc1	–	–	–	–	–[9.26 µM]	·
CCN(CC)c1ccc(/C=N/NC(=O)c2ccc3nc[nH]c3c2)cc1	–	19µM	?	–	–	·
COc1ccc(NC(=O)c2oc3ccccc3c2NC(=O)c2cc3ccccc3o2)cc1	·	?	·	·	·	–
CCS(=O)(=O)N1CCN(c2nc(-c3ccccc3)cs2)CC1	–	19µM	?	–	?	–
O=C(Cc1ccccc1)Nc1nccs1	–	–	–	–	–	·
CCN(CC)c1ccc(NS(=O)(=O)c2cc3[nH]c(=O)c(=O)[nH]c3cc2C)c(C)c1	·	–	·	·	·	·
O=C(c1cc(-c2cccc(Cl)c2)on1)N1CCN(c2ccccc2)CC1	–	?	–	–	–	–
Cc1cc(C)n(-c2ccc(OCC(=O)O)nn2)n1	–	–	–	–	–	–
Cc1ccc(-c2c(C(=O)N/N=C/c3c[nH]c4ccccc34)nnn2-c2nonc2N)cc1	–	–	?	–	–[9.26 µM]	·
Cc1ccc(-c2noc(CN3CCOCC3)n2)cc1	3.16µM	16.9µM	?	2.82µM	?	?
CN1CCN(C(=O)/C=C/c2ccc(Cl)cc2)CC1	–	–	?	–	–	·
SMILES	NPC1 prom act	FLuc modulator	ELG1 DNA repair	Rab9 prom act	ELG1 genotoxic	SMN2 splice up
CCN1CCN(c2ncnc3c2cnn3-c2ccc(Cl)cc2)CC1	1.6µM	6µM	?	1.8µM	?	·
O=C(c1ccc2oc(CCCc3ccccc3)nc2c1)N1CCCCC1CO (centres undefined)	4.5µM	24µM	?	6.3µM	?	·
Cc1cc(C)c2c(n1)SCC(=O)N2CC(=O)Nc1cc(F)ccc1F	–	–	–	–	–	·
Cc1cccc2cc(CN(CCCO)C(=O)Nc3ccc(Cl)cc3)c(=O)[nH]c12	–	?	21µM	–	–	–
Cc1cc(/C=C2\SC(=S)NC2=O)c(C)n1-c1ccccc1	1µM	0.536µM	?	0.631µM	?	·
Nc1nnc(SCC(=O)c2ccccc2)s1	–	–	?	–	–	–
O=c1c2ccccc2nnn1CSc1ccc2c(c1)OCCO2	1.6µM	9.5µM	?	1.8µM	–	7.1µM
c1ccn2c(SCc3cn4ccsc4n3)nnc2c1	?	17µM	?	2.5µM	?	14µM
O=C(COC(=O)c1cc2ccccc2cc1O)c1ccccc1	–	27µM	?	–	?	·
O=C(O)c1ccc(N/N=C/c2ccc(-c3cc(Cl)ccc3Cl)o2)cc1	?	9.5µM	?	?	?	·
COC(=O)c1ccccc1Oc1ccc(NC(=O)c2ccco2)cc1	–	?	–	–	–	·
O=C(O)c1ccc(N/N=C/c2cccc(F)c2)cc1	0.5µM	2.4µM	?	0.5µM	?	1µM
Cc1ccc(O)c(NC(=O)CCC2CCCCC2)c1	?	7.6µM	?	–	?	–
CCOc1cc(C#N)c(NC(=O)c2ccc(OC)c(S(=O)(=O)N3CCN(c4ccccc4)CC3)c2)cc1OCC	·	–	·	·	·	–
CCC(=O)N1CCN(c2nc3ccc(Br)cc3s2)CC1	?	15.1µM	?	?	?	·
COc1ccccc1CNS(=O)(=O)c1cnc(N)nc1	·	–	·	·	·	·
O=C(NNC(=O)c1ccco1)c1ccccc1	–	–	?	–	–	?
C=CC[C@@H](CC(=O)N(CCO)Cc1ccccc1)C(=O)N[C@@H](COC(=O)[C@@H](CC=C)Cc1ccc(F)cc1)Cc1ccccc1	·	·	?	·	–	·
NC(=O)c1ccccc1-c1noc(-c2ccccc2F)n1	?	17µM	·	?	·	·
COc1cccc(C(=O)Nc2cccc3ccccc23)c1OC	–	?	?	–	–	·
NC(=O)C1CCN(c2nc(-c3ccc([N+](=O)[O-])cc3)cs2)CC1	·	–	·	·	·	·
COc1cccc(NC(=O)c2ccc(CN3CCc4ccccc4C3)cc2)c1	–	19µM	?	–	–	·
O=C1C=CN2CCCCC2CC1 (centres undefined)	·	·	?	·	–	·
Cc1cc(NC(=O)c2cccc([N+](=O)[O-])c2)no1	–	–	?	–	–	·
Cc1cc(C(=O)NCc2ccccc2Cl)c2ccccc2n1	–	?	–	–	–	·
CCOc1ccc2[nH]c(C(=O)N/N=C/c3ccccc3OC)cc2c1	–	15µM	?	–	–	·
CCc1ccc(C(=O)Nc2ccc3c(c2)n(C)c(=O)n3C)cc1	–	15µM	?	?	18µM	·
COc1ccc(C(=O)N2CCC(c3nc(-c4ccc(S(=O)(=O)N5CCCC5)cc4)no3)CC2)cc1	·	–	·	·	·	–
O=c1c2c(nc3n1CCCCC3)sc1c(O)c(Br)ccc12	3.98µM	2.69µM	?	2.82µM	2.31µM	15.8µM
